Assay outcomes from PubChem BioAssay.
C diff growth = inhibitors of Clostridium difficile growth | Clostridium difficile clinical isolate growth, OD600, 24 h; stronger effect = lower value | growth activity, negative = inhibition, % at 16 µg/mL (by protocol) | actives 0.25% (n = 86,000);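 active means mean growth activity at or below -80% and every replicate also at or below -80%; inconclusive means mean at or below -80% but some replicate above -80%; inactive means mean growth activity above -80%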
T cruzi growth-1 = T. cruzi proliferation inhibition | AID 624255 | inhibition, % at 8.34 µM | T. cruzi beta-gal in NIH3T3, GalScreen luminescence, 90 h | actives 5.9% (n = 77,000);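 active means mean inhibition above about 93%, with at least 55% of replicates each passing it, limit read from the data, passing the limit was not always enough; inconclusive means only one of those two conditions holds; inactive means neither condition holds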
T cruzi growth-2 = Trypanosoma cruzi proliferation inhibition; inhibition, % at 8.35 µM; shares compounds with T cruzi growth-1; actives 72% (n = 5,600); T. cruzi beta-gal in NIH3T3, GalScreen luminescence, 90 h;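 active means mean replicate inhibition above about 95% and at least 55% of replicates individually reaching it, limit read from the data; inconclusive means only one of the two criteria is met; inactive means neither criterion is met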
T cruzi growth-3 = blocks T. cruzi growth in NIH3T3 host cells; shares compounds with T cruzi growth-1; T. cruzi beta-gal in NIH3T3, GalScreen luminescence, 90 h; inhibition, % at 2.09 µM; actives 21% (n = 5,600); AID 651740;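 active means mean inhibition above about 95%, with at least 55% of replicates also reaching it, limit read from the data; inconclusive means meets just one of the two conditions; inactive means meets neither condition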
3T3 cytotox = cytotoxicity in mouse NIH/3T3 fibroblasts; shares compounds with T cruzi growth-1; actives 14% (n = 5,600); cytotoxicity (signal decrease), % at 8.35 µM; AID 651742; NIH/3T3 viability, CellTiter-Glo ATP luminescence, 90 h;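 active means mean signal decrease across replicates above about 35% based on untreated-well scatter, with enough replicates individually passing, limit read from the data; inconclusive means no rule stated though some were filed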
3T3 cytotox 2 = kills mouse NIH/3T3 fibroblasts; shares compounds with T cruzi growth-1; NIH/3T3 viability, CellTiter-Glo ATP luminescence, 90 h; inhibition, % at 24.9 µM; actives 56% (n = 5,600); AID 651744;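 active means mean loss of cell viability signal at or above a set limit, and enough replicates individually reaching it; inconclusive means meets only the mean limit or only the replicate share; inactive means meets neither condition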
Each line names hits and unclear results; the compound was inactive in the other large screens (follow-up assays come after a bar, where shown); ! = not active in a repeat. The entries come from a sample that favours hits as a whole.

CCCNC(=O)C[C@H]1CC[C@H]2[C@@H](COc3ccc(NC(=O)Nc4cccc(C)c4)cc3C(=O)N2C)O1	none
O=C(NC1CCCC1)N1CC(=O)N2[C@H](C1)[C@@H](c1ccc(/C=C/c3ccccc3)cc1)[C@@H]2CO	none (no result: T cruzi growth-1)
N#C[C@H]1[C@@H](c2ccc(-c3ccc(F)cc3)cc2)[C@@H](CO)N1C(=O)Cc1ccccc1	none
CC(C)C#Cc1ccc2c(c1)O[C@@H](CN(C)C(=O)c1ccccc1)[C@@H](C)CN([C@@H](C)CO)S2(=O)=O	none
C[C@@H]1CN([C@H](C)CO)C(=O)c2cc(NC(=O)Nc3ccc4c(c3)OCO4)ccc2O[C@@H]1CN(C)Cc1ccc(Cl)c(Cl)c1	none (no result: C diff growth)
CCCC#Cc1ccc2c(c1)O[C@@H](CN(C)Cc1cccnc1)[C@@H](C)CN([C@@H](C)CO)S2(=O)=O	T cruzi growth-1 96 | T cruzi growth-2 99 | T cruzi growth-3 inactive | 3T3 cytotox inactive | 3T3 cytotox 2 inactive
Cc1ccc(S(=O)(=O)N(C)C[C@@H]2OCCCC[C@H](C)Oc3ccc(NS(=O)(=O)c4cn(C)cn4)cc3C(=O)N([C@H](C)CO)C[C@H]2C)cc1	none
C[C@H]1CN([C@@H](C)CO)S(=O)(=O)c2ccc(C#Cc3ccccc3)cc2O[C@H]1CN(C)C(=O)c1ccccn1	none
O=C(c1cccnc1)N1CC(=O)N2[C@H](CO)[C@H](c3ccc(C#CCC4CCCC4)cc3)[C@H]2C1	none (no result: T cruzi growth-1)
CO[C@H]1CN(C)C(=O)c2ccc(NC(=O)Cc3ccccc3)cc2OC[C@@H](C)N(C(C)=O)C[C@@H]1C	none (no result: C diff growth)
C[C@H](CO)N1C[C@H](C)[C@@H](CN(C)Cc2ccc(C(F)(F)F)cc2)OCCCC[C@H](C)Oc2ccc(N(C)C)cc2C1=O	T cruzi growth-1 108.5 | T cruzi growth-2 110.9 | T cruzi growth-3 inactive | 3T3 cytotox inactive | 3T3 cytotox 2 96.7
C[C@@H]1CN([C@H](C)CO)C(=O)c2cc(N(C)C)ccc2O[C@@H](C)CCCCO[C@@H]1CN(C)Cc1ccc(C(F)(F)F)cc1	T cruzi growth-1 inconclusive | T cruzi growth-2 108.7 | T cruzi growth-3 inactive | 3T3 cytotox inactive | 3T3 cytotox 2 107.0
O=C(C[C@H]1C[C@H]2c3cc(NC(=O)CC4CC4)ccc3O[C@H]2[C@@H](CO)O1)NCc1ccccn1	none
COc1ccc(NC(=O)Nc2ccc3c(c2)C(=O)N([C@@H](C)CO)C[C@H](C)[C@@H](CN(C)CC2CCCCC2)OCCCC[C@H](C)O3)cc1	none
Cc1noc(C)c1S(=O)(=O)Nc1ccc2c(c1)C(=O)N([C@H](C)CO)C[C@H](C)[C@H](CN(C)S(=O)(=O)c1cn(C)cn1)O2	none
C[C@@H]1CN([C@@H](C)CO)C(=O)Cc2cc(NC(=O)NC3CCCCC3)ccc2O[C@@H]1CN(C)C(=O)NC1CCCCC1	none
CCCNC(=O)N[C@@H]1C=C[C@@H](CC(=O)NC2CCC2)O[C@H]1CO	none (no result: T cruzi growth-1)
COCC#Cc1ccc2c(c1)O[C@H](CN(C)Cc1cccnc1)[C@@H](C)CN([C@@H](C)CO)S2(=O)=O	T cruzi growth-1 105 | T cruzi growth-2 97 | T cruzi growth-3 inactive | 3T3 cytotox inactive | 3T3 cytotox 2 64
C[C@H](CO)N1C[C@H](C)[C@@H](CN(C)S(=O)(=O)c2ccc(C(F)(F)F)cc2)OCc2ccccc2-c2ccccc2C1=O	T cruzi growth-1 102 | T cruzi growth-2 102 | T cruzi growth-3 inactive | 3T3 cytotox inactive | 3T3 cytotox 2 54
COC(=O)C[C@H]1CC[C@@H]2[C@@H](COc3ccc(NC(=O)Nc4ccc(C#N)cc4)cc3C(=O)N2C)O1	none
Cc1cccc(S(=O)(=O)N2C[C@H](O)COC[C@@H]3O[C@H](CC(=O)Nc4ccc(-c5ccccc5)cc4)CC[C@H]32)c1	T cruzi growth-1 112 | T cruzi growth-2 102 | T cruzi growth-3 107 | 3T3 cytotox inactive | 3T3 cytotox 2 inactive
C[C@@H]1CN([C@@H](C)CO)S(=O)(=O)c2ccc(C3=CCCC3)cc2O[C@@H]1CN(C)S(=O)(=O)c1ccc(F)cc1	T cruzi growth-1 119 | T cruzi growth-2 106 | T cruzi growth-3 inactive | 3T3 cytotox inactive | 3T3 cytotox 2 31
COCC(=O)N1[C@H](C(=O)N2CCCCC2)[C@@H](CO)[C@@H]2Cn3c(ccc(C4=CCCCC4)c3=O)[C@@H]21	none
C[C@@H]1CCCCO[C@@H](CN(C)CC2CCCCC2)[C@H](C)CN([C@@H](C)CO)C(=O)c2cc(NC(=O)Nc3ccccc3)ccc2O1	T cruzi growth-1 105 | T cruzi growth-2 101 | T cruzi growth-3 inactive | 3T3 cytotox inactive | 3T3 cytotox 2 104
C[C@H](CO)N1C[C@H](C)[C@H](CN(C)C(=O)C2CCCCC2)OCCCC[C@H](C)Oc2ccc(NC(=O)Nc3cccc4ccccc34)cc2C1=O	T cruzi growth-1 120.7 | T cruzi growth-2 105.2 | T cruzi growth-3 inactive | 3T3 cytotox inactive | 3T3 cytotox 2 inactive
C[C@@H]1CCCCO[C@H](CN(C)Cc2ccc(C(=O)O)cc2)[C@H](C)CN([C@H](C)CO)C(=O)c2cc(NC(=O)Nc3cccc4ccccc34)ccc2O1	none
COc1ccc(S(=O)(=O)N(C)C[C@@H]2OCCCC[C@@H](C)Oc3ccc(NS(=O)(=O)c4ccccc4)cc3C(=O)N([C@H](C)CO)C[C@H]2C)cc1	T cruzi growth-1 106 | T cruzi growth-2 109 | T cruzi growth-3 inactive | 3T3 cytotox inactive | 3T3 cytotox 2 inactive
O=C(C[C@H]1CC[C@H]2[C@@H](COC[C@@H](O)CN2C(=O)Nc2ccc(Cl)c(Cl)c2)O1)NCc1ccccc1	none (no result: C diff growth)
CC(C)NC(=O)N1CCCCN2[C@@H](CO)[C@H](c3ccc(C#CC4CC4)cc3)[C@@H]2C1	T cruzi growth-1 inconclusive | T cruzi growth-2 inactive | T cruzi growth-3 inactive | 3T3 cytotox inactive | 3T3 cytotox 2 inactive
C[C@H]1CN([C@@H](C)CO)C(=O)c2cc(-c3ccccc3)cnc2O[C@@H]1CN(C)C(=O)c1cccc(F)c1	none
COc1ccc(NC(=O)Nc2ccc3c(c2)C(=O)N([C@@H](C)CO)C[C@H](C)[C@H](CN(C)Cc2ccccc2)O3)cc1	none
N#C[C@@H]1[C@@H](c2ccc(C#Cc3ccccc3F)cc2)[C@H](CO)N1C(=O)C1CCCC1	none (no result: T cruzi growth-1)
C[C@H]1CN([C@@H](C)CO)S(=O)(=O)c2ccc(C#CC3CCCCC3)cc2O[C@@H]1CN(C)Cc1cccnc1	none (no result: C diff growth)
Cc1ccc(S(=O)(=O)N(C)C[C@@H]2OCCCC[C@H](C)Oc3ccc(NC(=O)Nc4ccc5c(c4)OCO5)cc3C(=O)N([C@H](C)CO)C[C@@H]2C)cc1	T cruzi growth-1 118.8 (no result: C diff growth) | T cruzi growth-2 111.0 | T cruzi growth-3 105.2 | 3T3 cytotox inactive | 3T3 cytotox 2 inactive
COc1cccc(C#Cc2cnc3c(c2)C(=O)N([C@@H](C)CO)C[C@H](C)[C@H](CN(C)C)O3)c1	none
COc1ccccc1-c1ccc2c(c1)O[C@H](CN(C)S(=O)(=O)c1ccc(C)cc1)[C@H](C)CN([C@H](C)CO)S2(=O)=O	T cruzi growth-1 120 | T cruzi growth-2 100 | T cruzi growth-3 inconclusive | 3T3 cytotox inactive | 3T3 cytotox 2 53
